Reference: PubChem BioAssay (NCATS)
Inconclusive results are not listed. Active and inactive are the calls of the source. The call rests on the fitted dose curve; in most records, active means well fitted inhibition curve with a large enough effect; inconclusive means small, poorly fitted or top-dose-only effect, or effect the other way; inactive means no such curve, though single readings can be large or run the other way.

Assay: High Content Imaging Cell-Based qHTS for Inhibitors of the mTORC1 Signaling Pathway in MEF Cells (AID 2667);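 further: Tsc2-/- p53-/- MEFs stably re-expressing wild-type Tsc2 exposed 24 h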
Conditions: series mostly up to 38.3 µM
From the text: NIH Molecular Libraries Probe Production Centers Network [MLPCN]
NIH Chemical Genomics Center [NCGC]
Assay Submitter (PI): Blenis, John; Hoffman, Greg; Harvard University
NCGC Assay Overview: The mammalian target of rapamycin (mTOR) is an intracellular serine/threonine kinase Aberrant regulation of mTOR signaling plays a causative role in a number of human diseases, including cancer, benign tumors such as lymphangioleiomyomatosis (LAM) and Tuberous Sclerosis Complex (TSC), and metabolic diseases such as diabetes and obesity. This project aims to identify inhibitors of ribosomal protein S6 (rpS6) phosphorylation. The phosphorylation of rpS6 is a key event downstream of mTOR activation. The assay uses a phospho-specific antibody of phospho-rpS6 to detect inhibitors of mTOR activation. Mutations in the Tsc1 and Tsc2 genes are the underlying genetic lesions responsible for TSC, causing constitutive activation of the mTORC1 pathway and leading to profound effects on cell metabolism. Aberrant metabolism in cancer has recently received significant attention as a target to develop therapeutic agents in the treatment of cancer.1 As Tsc2-/- cells have lost the ability to respond to energy and growth factor deprivation, these cells are unable to properly down regulate cellular biosynthetic processes in response to metabolic stress, and are thus extremely sensitive to glucose deprivation-induced death.2 A central goal of this project is to explore the unique cell survival and metabolic properties of cells with Tsc1 or Tsc2 by screening for compounds that selectively target the Tsc2-/- MEFs by screening both Tsc2-/- and WT MEF cell lines. We hope to better understand these aspects of TSC physiology in order to exploit them for therapeutic benefit.
NCGC IN Cell Assay Protocol:
For quantitative high throughput analysis of mTORC1 signaling, we developed a cell-based assay for immuno-fluorescence based detection of rpS6 phosphorylation on the Acumen Explorer that will be used a platform for the primary small molecule screen. Mouse embryonic fibroblasts (MEFs) are cultured in 1536-well plates using DMEM + 10% FBS. Twenty-four hrs after plating, test compounds (solubilized in DMSO) are delivered and incubated with the cells for 24 hrs at 37 degree Celsius. Following the incubation, media with compound is aspirated and the cells are fixed in 4% paraformaldehyde (PFA) containing PBS + 0.2% TX-100. Next, PFA is aspirated, cells are washed two times with PBS plus 0.2% TX-100 and the cells are blocked for 1 hr at room temperature (blocking buffer: LiCOR Blocking Buffer plus 0.2% TX-100). This is followed by aspiration and staining with Alexa-488 conjugated-phospho-rpS6 Ser235/236 antibody for 2 hours at room temperature (Cell Signaling Technology # 4803, 1:50 dilution in blocking buffer). Cells are washed two times with PBS plus 0.2% TX-100, and stained with 10 uM propidium iodide (PI) for 20-25 minutes for cell number measurement (1:500 dilution of Hoescht staining is also added for IN Cell imaging). Active wells which are selected (based on Acumen results) are imaged on the IN Cell 1000 (GE Healthcare) using the D360/40X and HQ480/40X excitation filters for the Hoechst and Alexa-488 cytoplasmic stains, respectively. The fluorescence emission filters used were HQ460/40M and HQ535/50M for the Hoechst and Alexa-488 cytoplasmic stains, respectively. The normalized phospho-S6 staining is calculated as the ratio of […] for the single concentration rapamycin control ([…] nM) and DMSO columns. […] Inhibition of the pathway is defined based on the normalized phospho-S6 intensity in rapamycin treated cells. Each treatment is reported as the % positive cells in the well, where thresholds are defined by selecting wells with the highest and lowest signal and differentiating between the % non-active and % active populations. […]

| Compound | outcome |
| --- | --- |
| CCC(C)N(C)C(=O)c1cc2ccccc2c(-c2ccccc2Cl)n1 (stereo not given) | inactive |
| Nc1ncnc2nc(-c3ccc(N4CCOCC4)nc3)cc(-c3cccc(Br)c3)c12 | inactive |
| Cn1cnc([N+](=O)[O-])c1Sc1ncnc2nc[nH]c12 | inactive |
| NS(=O)(=O)c1cc2c(cc1Cl)NC=NS2(=O)=O | inactive |
| NCCCC(N)(C(=O)O)C(F)F (stereo not given) | inactive |
| Cc1cn[nH]c1 | inactive |
| CC(C)(C)NCC(O)c1ccc(O)c(CO)c1 (stereo not given) | inactive |
| CNC[C@H](O)c1cccc(O)c1 | inactive |
| Cc1[nH]c(=O)c(C#N)cc1-c1ccc2nccn2c1 | inactive |
| CC(=O)Oc1ccccc1C(=O)O | inactive |
| CCN(CC)CCCC(C)Nc1ccnc2cc(Cl)ccc12 (stereo not given) | inactive |
| CCOC(=O)C1=C[C@]2(CC)CCCN3CCc4c(n1c1ccccc41)[C@@H]32 | inactive |
| CCCC(CCC)C(=O)O | inactive |
| CC(C)C[C@H](NC(=O)[C@@H](O)[C@H](N)Cc1ccccc1)C(=O)O | inactive |
| Nc1nc2c(ncn2COCCO)c(=O)[nH]1 | inactive |
| OC(CN1CCC(Cc2ccc(F)cc2)CC1)c1ccc(Cl)cc1 (stereo not given) | inactive |
| c1ccc([C@H]2CN3CCSC3=N2)cc1 | inactive |
| CC(C[N+](C)(C)C)OC(N)=O (stereo not given) | inactive |
| Cc1cccc(-c2[nH]c(C(C)(C)C)nc2-c2ccc3nccnc3c2)n1 | inactive |
| NC[C@H](O)c1ccc(O)c(O)c1 | inactive |

| Compound | outcome |
| --- | --- |
| Nc1nc2ccc(OC(F)(F)F)cc2s1 | inactive |
| C1COC(NC(C2CC2)C2CC2)=N1 | inactive |
| OC(CCN1CCCCC1)(c1ccccc1)C1CC2C=CC1C2 (stereo not given) | inactive |
| CC(C)(Sc1ccc(CCN(CCCCC2CCCCC2)C(=O)NC2CCCCC2)cc1)C(=O)O | inactive |
| Cc1oncc1C(=O)Nc1ccc(C(F)(F)F)cc1 | inactive |
| Cc1ccc(N(CC2=NCCN2)c2cccc(O)c2)cc1 | inactive |
| O=c1n(CCCN2CCN(c3cccc(Cl)c3)CC2)nc2ccccn12 | inactive |
| CN1CCN(CCCN2c3ccccc3Sc3ccc(C(F)(F)F)cc32)CC1 | inactive |
| O=c1[nH]cnc2[nH]ncc12 | inactive |
| Oc1ccc(C2CNCCc3c2cc(O)c(O)c3Cl)cc1 (stereo not given) | inactive |
| CCn1cc(C(=O)O)c(=O)c2cc(F)c(N3CCNC(C)C3)c(F)c21 (stereo not given) | inactive |
| CC(C)NCC(O)COc1ccc(COCCOC(C)C)cc1 (stereo not given) | inactive |
| Nc1ccc(S(=O)(=O)Nc2ccnn2-c2ccccc2)cc1 | inactive |
| N=c1nc(N2CCCCC2)cc(N)n1O | inactive |
| O=C1CCc2cc(OCCCCc3nnnn3C3CCCCC3)ccc2N1 | inactive |
| Cc1[nH]c(=O)c(C#N)cc1-c1ccncc1 | inactive |
| CCCCNc1cc(C(=O)O)cc(S(N)(=O)=O)c1Oc1ccccc1 | inactive |
| Cc1ccccc1C(OCCN(C)C)c1ccccc1 (stereo not given) | inactive |
| Cc1cnc(NC(=O)C2=C(O)c3ccccc3S(=O)(=O)N2C)s1 | inactive |
| NNCCc1ccccc1 | inactive |
